Source: PubChem BioAssay AID1868 (National Center for Advancing Translational Sciences (NCATS), 2009)
Among all 270,000 compounds or so, about 20 (0.007%) were called active. Calls follow the shape of the dose curve; as a rule, active = well fitted inhibition curve with a large enough effect; inconclusive = small, poorly fitted or top-dose-only effect, or effect the other way; inactive = flat fitted curve, though single readings scatter. The list is a sample of the results.

target: Galactokinase (Homo sapiens) (UniProt P51570); assay: qHTS Assay for Inhibitors of Human Galactokinase (GALK); conditions: Purified GALK, Kinase-Glo residual ATP luminescence; series mostly up to 57.5 µM
From the text: NIH Molecular Libraries Probe Production Centers Network [MLPCN] NIH Chemical Genomics Center [NCGC] MLPCN Grant: R03 MH085689-01 Assay Submitter (PI): Kent Lai (University of Utah School of Medicine, 50 N Mario Capecchi Drive, Salt Lake City, UT 84132) NCGC Assay Overview: Inherited deficiency of galactose-1-phosphate uridyltransferase (GALT) can result in a potentially lethal disorder called Classic Galactosemia (OMIM 230400). Several lines of evidence indicate that an elevated level of galactose-1-phosphate (gal-1-p), the product of galactokinase (GALK), is a major, if not sole, pathogenic mechanism in patients with classic galactosemia. Therefore, finding inhibitors of GALK is a potential novel therapy for this inherent metabolic disease and is the long term goal of this project. GALK (provided by the assay submitter) was assayed using ATP and D-(+)-Galactose (Sigma-Aldrich cat# G0750) as substrates. Promega Kinase-Glo Plus (cat# V3774) technology was used to detect the residual ATP following kinetic reaction. Briefly, the Kinase-Glo Plus contains Ultra-Glo [2] luciferase and D-luciferin which generates a bioluminescence signal from the remaining ATP.
NCGC Assay Protocol Summary: Three uL/well of ATP-buffer solution (35 uM ATP, 20mM HEPES pH8.0, 5 mM MgCl2, 60 mM NaCl, 1 mM DTT, 0.01% BSA final concentration) was dispensed into 1536-well, assay plates (Greiner, solid white medium-binding plates) with Aurora Discovery BioRAPTR Flying Reagent Dispenser (FRD; Beckton-Dickenson). Compound solution (23 nL) was transferred to the assay plate using the Kalypsys 1536-pin tool. One uL/well GALK-galactose solution (5 nM GALK, 100 uM galactose, 20 mM HEPES pH8.0, 5 mM MgCl2, 60 mM NaCl, 1 mM DTT, 0.01% BSA final concentration) was then added using the FRD yielding a total kinase reaction volume of 4 uL/ well. After 1 hour of room temperature incubation, 4 uL Kinase-Glo Plus reagent was added for a final assay volume of 8 uL/ well. Luminescence was detected with the ViewLux plate reader (Perkin Elmer, Waltham, MA) after 10 min incubation using a 1 sec exposure time and 2x binning.

Sequence of Galactokinase (Homo sapiens) (P51570 whole entry, looked up): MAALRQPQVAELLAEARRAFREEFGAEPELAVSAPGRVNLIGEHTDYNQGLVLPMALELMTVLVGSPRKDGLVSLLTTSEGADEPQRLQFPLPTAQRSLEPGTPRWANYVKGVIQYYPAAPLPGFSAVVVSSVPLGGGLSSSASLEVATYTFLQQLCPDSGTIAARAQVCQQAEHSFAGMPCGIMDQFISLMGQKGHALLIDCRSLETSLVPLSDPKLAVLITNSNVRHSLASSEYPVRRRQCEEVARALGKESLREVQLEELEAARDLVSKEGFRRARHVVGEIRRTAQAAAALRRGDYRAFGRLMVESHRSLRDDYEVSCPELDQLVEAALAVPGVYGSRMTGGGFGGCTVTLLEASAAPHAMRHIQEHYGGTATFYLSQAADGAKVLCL

outcome, inactive:
CCOC(=O)C(Cc1ccc(N)cc1)N1C(=O)c2ccccc2C1=O (stereo not drawn), COc1ccccc1N1CCN(/N=C/c2ccc(O)cc2O)CC1, CC(=O)N[C@@H](C)C(=O)N1CCC(n2nccc2NC(=O)CCCc2ccccc2)CC1, COc1ccc(C(=O)NCCSc2ccccc2C)cc1, CCOCc1nnc(NC(=O)CCS(=O)(=O)Cc2ccccc2)s1, CCC(=O)Nc1ccc(-c2ccc(N3CCCCC3)nn2)cc1, COc1ccc(-c2csc3ncnc(N4CCN(S(=O)(=O)c5ccccc5C#N)CC4)c23)cc1, CC(=O)Nc1ccc(S(=O)(=O)Nc2cc(C)cn(Cc3ccc(C)cc3)c2=O)cc1, COc1ccc(CN2CCCC(N3CCc4ccccc4C3)C2)c(O)c1 (stereo not drawn), CC1CCN(S(=O)(=O)c2ccc3c(c2)n(C)c(=O)n3C)CC1, Cc1ccccc1Nc1nc(-c2cccnc2)cs1, CC1=NN(C(N)=S)C(=O)C1N=Nc1cc(Cl)ccc1Cl (stereo not drawn), CC(C)(C)c1ccc(SCCc2ccncc2)cc1, O=C(/C=C/c1ccc([N+](=O)[O-])o1)NNC(=O)c1ccc(F)cc1, CC(C)(C)C(=O)NC1CC2CCCC(C1)N2C(=O)Nc1ccccc1F (stereo not drawn), Cc1cc(C)c2nc(N(CCN(C)C)C(=O)/C=C/c3cccs3)sc2c1, COc1ccc(C(=O)O/N=C(\N)c2ccccn2)cc1[N+](=O)[O-], CS(=O)(=O)N1CCN(C(=O)CSc2ccccc2)CC1, CCC(C)c1ccc(NC(=S)N2CCCC2)cc1 (stereo not drawn), O=C(CN1CCN(c2cccc(Cl)c2)CC1)Nc1ccc(S(=O)(=O)N2CCOCC2)cc1, CCc1ccccc1NC(=O)c1ccc2snnc2c1, CN(c1ccc(O)cc1)c1nc(-c2cccnc2)cs1, Cc1ccc(C(=O)Nc2nnc(C3=COCCO3)o2)cc1C, CCN1CCN(c2sc(S(C)(=O)=O)nc2S(=O)(=O)c2ccc(Cl)cc2)CC1, Cc1cccc(Nc2nc(-c3ccccc3)cs2)n1, COc1ccc(/C=C(\C#N)c2c[nH]c3ccccc23)cc1, COc1ccc(CCc2nc(-c3cccs3)no2)cc1, O=C(Nc1ncc([N+](=O)[O-])s1)C1COc2ccccc2O1 (stereo not drawn), COCCN1C(=O)N(c2ccc(Cl)cc2)C(=O)C1CC(=O)Nc1cc(OC)cc(OC)c1 (stereo not drawn), Cc1c(C)n(Cc2ccc(Cl)cc2)c2ccc(C(=O)NCCCN3CCOCC3)cc12, Cc1cccc2sc(N(CCCN(C)C)C(=O)CCS(=O)(=O)c3ccccc3)nc12, O=C(c1ccco1)N1CCN(C(=O)c2cc(-c3ccccc3F)no2)CC1, CCOC(=O)c1csc(CCNC(=O)c2oc3c(Cl)cc(C)cc3c2C)n1, COc1ccc(NC(=O)C/C(C)=N/NC(=O)c2cnccn2)cc1Cl, COc1ccc(/C=N/Nc2ccccc2C(=O)O)cc1, Cc1ccc(CNC(=O)C(=O)c2cn(CC(=O)N3CCOCC3)c3ccccc23)cc1, COc1ccc(C)cc1N(CC(=O)N1CCCC1)S(=O)(=O)c1ccccc1, CC(c1ccccn1)N(C)C(=O)c1ccc2nc(Cc3cccc(Cl)c3)oc2c1 (stereo not drawn), COc1ccc(OC)c(/C(C)=N\NC(=O)c2cc3cc(Cl)ccc3n2C)c1, O=C(O)c1ccccc1NC(=O)c1ccccc1-c1ccccc1C(=O)O, CCS(=O)(=O)Nc1ccc(C(=O)NCCSc2ccccc2)cc1, O=C(NCCc1ccc(Cl)cc1)c1cccc(N2CCCC2=O)c1, Cc1cc(=O)n2nc(N3CCCC(C(=O)NCc4ccc(Cl)cc4)C3)sc2n1 (stereo not drawn), Cc1ccc(C)c(S(=O)(=O)N2CCCOC2CNC(=O)C(=O)NC2CCCCC2)c1 (stereo not drawn), COc1ccc(C(=O)CCc2ccccc2O)c(OC)c1, O=C(/C=C/c1ccco1)NC(=S)N1CCCCC1, CN(Cc1cnccn1)C(=O)c1cc(COc2cccc(C(F)(F)F)c2)on1, O=C(N/N=C/c1c[nH]c2ccccc12)c1ccccc1O, Oc1ccccc1C1=NN(c2ccccc2)C(c2ccccc2)C1 (stereo not drawn), CCCN1CCn2c3c(c4cc(Br)ccc42)CCCC31 (stereo not drawn), COC(=O)c1cc(NS(=O)(=O)c2ccc3c(c2)c(=O)n(C)c(=O)n3C)cc(C(=O)OC)c1, CC(=O)c1ccc(S(=O)(=O)NCc2nnnn2-c2ccccc2)cc1, COc1cccc2[nH]c(C(=O)NCCc3ccccc3)cc12, Cc1cccnc1CC(C)NC(=O)c1cc(COc2cncc(Cl)c2)on1 (stereo not drawn), COc1ccc(N2CCN(C(=O)c3cccs3)CC2)cc1, Cc1onc(C(=O)Nc2ccc3c(c2)OCO3)c1[N+](=O)[O-], C/C(=N\Nc1nncc2ccccc12)c1ccc(Cl)c([N+](=O)[O-])c1, CC(=O)c1ccc(NC(=O)CCNS(=O)(=O)c2cc(Br)cnc2N)cc1, COc1ccccc1CCNC(=O)c1c(C)nn(CC(C)C)c1Cl, Cn1c(NC(=O)c2ccccc2)nc2ccccc21, C=CCNC(=S)/N=c1/ccccn1Cc1ccccc1, CCCCc1nc2cc(C(=O)N3CCCCC3CCO)ccc2o1 (stereo not drawn), COc1cccc(OCc2cc(C(=O)N3CCN(C(=O)c4ccco4)CC3)no2)c1, CCOc1ccc(C2C(C#N)=C(N)N(N(C)C)C3=C2C(=O)CCC3)cc1 (stereo not drawn), CC(=O)c1cccc(NC(=O)CN2C(=O)c3cccnc3Oc3ccc(Cl)cc32)c1, O=C(CN1CCN(S(=O)(=O)c2cc(Cl)ccc2Cl)CC1)c1ccc(O)c(O)c1, COc1ccccc1CCCNC(=O)C1CCC(=O)N(CCN2CCOCC2)C1 (stereo not drawn), COc1ccc(CCNCc2c(-c3ccccc3)n(C)c3ccccc23)cc1, CCn1nnnc1SCC(=O)Nc1ccc(N(C)C)cc1, O=C(CN1CCCCCC1)Nc1ccc(Br)cc1[N+](=O)[O-], COCCNC(=O)c1ccc2nc(Cc3ccc(OC)c(OC)c3)oc2c1, CCOc1ccc(C(=O)CCN2CCOCC2)cc1, O=C(c1cc(COc2ccc(F)c(F)c2)on1)N1CCOCC1, Cc1cc(Br)ccc1NC(=S)NC1CCCC1, CC(C)c1ccc(NC2CCCN(C(=O)c3ccncc3)C2)cc1 (stereo not drawn), CC(=O)c1ccc(OC(=O)N2CCOCC2)cc1, CCC(=O)Nc1ccc2nn(-c3ccc(F)cc3)nc2c1, C=CCc1cccc(/C=N/NC(=O)COc2ccc(-n3cnnn3)cc2)c1O, O=C(Cc1cccs1)Nc1ccc([N+](=O)[O-])cc1, COc1ccc(N2CCN(C3CCCCC3NS(=O)(=O)c3ccccc3)CC2)cc1 (stereo not drawn), CN(C)CCCNC(=S)N1CCC(c2nc3ccccc3[nH]2)CC1, COc1ccc(OCc2cc(C(=O)NCC3(C)COC3)no2)c(Cl)c1, O=C(N/C(=C\c1ccc([N+](=O)[O-])cc1)C(=O)N1CCCCC1)c1ccco1, c1ccc(-c2ccc(OCCN3CCOCC3)cc2)cc1, COc1cc(C(=S)N2CCOCC2)cc(OC)c1OC(=O)c1ccc([N+](=O)[O-])cc1[N+](=O)[O-], Cc1ccc(-c2noc(C3CCCN(C(=O)c4cccc(Cl)c4)C3)n2)o1 (stereo not drawn), C/C(=N\NC(=O)c1ccoc1C)c1ccccc1O, Cc1ccc(CNC(=O)C(=O)c2cn(CC(=O)N3CCCC3)c3ccccc23)cc1
